From PubChem
A selection: hits, their analogues and other compounds. The true share with any hit is near 11%.
NIH3T3 tox = Cytotoxic Profiling in NIH 3T3 Cell Line of Diverse Libraries Using Quantitative High-Throughput Screening | 94,000 compounds, 4.3% hits | Potency, µM (series often up to 96.7 µM), for inactives: top-dose activity change, negative = cytotoxicity, actives largely listed as inhibitors | NIH 3T3 viability, CellTiter-Glo ATP luminescence, 48-72 h | AID 1345082, 2018; further: nearly all actives have a fitted effect of over 55% in size
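Cells were seeded at 400 per well, treated with pin-transferred compound, and kept 48 or 72 hr at 37 °C before CellTiter-Glo addition and luminescence imaging of cellular ATP.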
hNpr1 antagonist = Natriuretic polypeptide receptor (hNpr1) antagonism - Primary qHTS | Atrial natriuretic peptide receptor 1 (Homo sapiens), P16066 | HEK293 hNpr1 GloSensor cGMP, ANP-stimulated luminescence | Potency, µM (top dose mostly 46.3 µM), for the others: at the highest dose activity change, negative = inhibition, most hits filed as inhibitors | 76,000 compounds, 1.6% hits; calls by dose curve; further: nearly all actives have a fitted effect of over 60% in size
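Compound pre-incubated 30 min at room temperature on GloSensor-loaded HEK293 cells stably carrying hNpr1 and the pGS-40F cGMP biosensor. Stimulation uses hNppA at 0.1 nM final; luminescence is taken at baseline and 20 min post-agonist.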
HEK293 tox = Cytotoxic Profiling in HEK 293 Cell Line of Diverse Libraries Using Quantitative High-Throughput Screening; HEK 293 viability, ATP luminescence (CellTiter-Glo), 48-72 h; Potency, µM (series often up to 115 µM), for inactives: at the top dose activity change, negative = cytotoxicity, hits mostly inhibitors; 94,000 compounds, 6.6% hits; AID 1345083, 2018; further: nearly all actives have a fitted effect of over 60% in size
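ATP-coupled CellTiter-Glo luminescence served as viability read-out, recorded 10 min after reagent addition at room temperature. HEK 293 cells, 250 cells/well, had been incubated with pintool-transferred compound for 48 or 72 hr at 37 degree Celsius.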
FLuc inh = Firefly luciferase inhibition profiling of diverse chemical library using quantitative high-throughput screening. Luciferin 4-monooxygenase (Photinus pyralis), P08659. purified P. pyralis luciferase, luminescence, biochemical. Potency, µM (top dose mostly 115 µM), actives largely listed as inhibitors. 76,000 compounds, 2.5% hits. AID 1347043, 2019; further: nearly all actives have a fitted effect of over 65% in size
Target sequence (P08659 whole entry, looked up): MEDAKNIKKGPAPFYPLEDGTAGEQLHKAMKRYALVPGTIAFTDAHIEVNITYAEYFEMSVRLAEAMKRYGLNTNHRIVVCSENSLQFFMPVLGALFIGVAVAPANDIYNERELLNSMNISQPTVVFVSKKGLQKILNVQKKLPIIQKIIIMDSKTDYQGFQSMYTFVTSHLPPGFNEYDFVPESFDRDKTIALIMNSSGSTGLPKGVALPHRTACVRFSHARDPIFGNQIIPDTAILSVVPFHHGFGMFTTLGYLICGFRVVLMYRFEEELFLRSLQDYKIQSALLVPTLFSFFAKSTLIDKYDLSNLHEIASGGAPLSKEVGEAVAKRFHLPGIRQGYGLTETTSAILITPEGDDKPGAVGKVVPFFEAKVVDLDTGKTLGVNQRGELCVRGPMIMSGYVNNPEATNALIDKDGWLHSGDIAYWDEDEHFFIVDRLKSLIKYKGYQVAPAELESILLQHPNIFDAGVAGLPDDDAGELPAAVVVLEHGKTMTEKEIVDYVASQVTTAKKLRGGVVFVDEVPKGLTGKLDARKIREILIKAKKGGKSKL
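Inhibitors were tested against purified firefly luciferase in a biochemical, low-substrate format (both substrates at 10uM) and luminescence measured with a CCD imager.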
The depositor's hits bear a star; i = inactive; ? = inconclusive; / = no result shown; ! = not confirmed by another sample; [ ] = another dose, or the depositor's remark. Unless noted, the call rests on the fitted dose curve; in most records, active means well fitted curve in the direction sought with a large enough effect; inconclusive means small, poorly fitted or top-dose-only effect, or another doubt; inactive means no such curve, though single readings can be large; an effect the other way counts as inactive or inconclusive. On the % scale 0 is the no-effect control and ±100 the full control effect; potency means the concentration at half of the fitted maximal effect.

SMILES	NIH3T3 tox	hNpr1 antagonist	HEK293 tox	FLuc inh
OCC1CN(C2CCC2)CC12CCN(Cc1ccc(F)cc1)CC2 (stereo not drawn)	?	-10%	45µM*	i
O=c1c2nc(-c3ccc(F)cc3)ccc2ncn1Cc1ccccn1	?	9%[70.6 µM]	-16%[172 µM]	i
COc1ccc(C(=O)N(CC2CC2)CC2CN(C(=O)Nc3ccccc3)CCO2)cc1OC (stereo not drawn)	?	1%	28µM*	i
O=C(c1cccc2[nH]ccc12)N1CCC(N2C(=O)C3(CCCCC3)C2c2ccncc2)CC1 (stereo not drawn)	3%	10%	i	i
O=C(N[C@H]1CCN2C(=O)c3cc(-c4cccc(C(F)(F)F)c4)ccc3NC(=O)[C@@H]2C1)c1ccncc1	?	-2%	40µM*	i
O=C(O)C1(Oc2ccc3ncccc3c2)CCN(c2cnccn2)CC1	i	-2%	i	i
COCCNC(=O)Cc1c[nH]c2ncc(-c3ccccc3C)cc12	?	-24%[70.6 µM]	?	i
COc1ccccc1-c1ccc(CN2CCCCC2C(=O)N2CCC(c3ccccc3)CC2)cc1 (stereo not drawn)	40µM*	/	25µM*!	/
COC(=O)CNC(=O)C1CCN(C(=O)c2ccc(-c3cncnc3)cc2)CC1	0%	/	-1%	/
COc1cccc(-c2ccccc2NC(=O)C2CCN(Cc3ccccc3F)CC2)c1	45µM*	?	?	i
CSc1ccc(NC(=O)C2CCN(C(=O)c3nnn4c3COC(c3ccc(C)cc3)C4)CC2)cc1 (stereo not drawn)	-13%	1%	-7%	?
O=C(CCc1cc(Cl)no1)N1CCc2nc3cc(-c4ccccc4)[nH]n3c(=O)c2C1	-18%	-9%	?	?
Cn1nccc1C(=O)NCC1Cn2cccc2CN1Cc1ccccc1 (stereo not drawn)	?	-5%	79µM*	i
Cc1ccc(C#N)c(NCc2cccnc2N2CCN(c3ccccn3)CC2)n1	?	-19%	?	i
Cc1ncsc1C(=O)N1CCC2(CC1)OC(=O)N(Cc1ccccc1F)C2(C)c1ccccc1 (stereo not drawn)	10µM*	2%	-29%	i
COc1ccc(C(=O)N[C@@H]2C=C[C@@H](c3c(C)nn(Cc4ccccc4)c3C)C2)cc1	?	-3%[70.6 µM]	?	?
CCNc1ncnc2c1CN(C1CCNCC1)C(=O)CN2C	-11%	/	-15%	/
COc1ccc(Nc2ccnc(N3CCC(NC(=O)c4ccc(C)cc4)CC3)n2)cc1	-30%	/	?	/
Fc1ccccc1-c1noc(N2CCOCC2)n1	-18%	-14%	?	32µM*
Cn1ncc2c(C(=O)NCc3ccc(C(F)(F)F)cc3)cc(-c3ccccc3F)nc21	?	/	32µM*	/
O=C(CC(c1ccccc1)c1ccc2c(c1)OCO2)N1CCSCC1 (stereo not drawn)	-25%	?	?	i
Cc1ccc(-c2cccc(CN3CCCC(NC(=O)c4ccccc4)C3)c2)cc1Cl (stereo not drawn)	-24%	/	-23%	/
CCOCCNC(=O)C1CCCN1Cc1ccc(-c2cc(C)cc(C)c2)cc1 (stereo not drawn)	?	/	35µM*	/
COc1ccc(CCN(C)C(=O)CC(c2cccc(F)c2)c2cn(C)c3ccccc23)cc1OC (stereo not drawn)	?	-25%	40µM*	i
Cc1noc(-c2ccccc2Cl)c1C(=O)NCCC(c1ccccc1)c1ccccc1	28µM*	-5%	25µM*	i
Cc1cc(C(=O)N2CCCN(c3ccnc4ccnn34)CC2)ccc1Cl	?	/	45µM*	/
COc1ccc(OC)c(S(=O)(=O)N2CCc3nc(-c4ccccc4)[nH]c3C2)c1	-21%	/	?	/
COc1ccccc1NC(=O)Nc1cccc(-c2ccc(N3CCCCC3)nn2)c1	?	?	?	0.71µM*
COc1ccc(S(=O)(=O)N2C[C@@H]3C[C@H](C2)c2c(-c4ccc(NC(C)=O)cc4)ccc(=O)n2C3)cc1	-3%	-6%	-8%	i
